High-throughput results from PubChem.
HepG2 tox: kills HepG2 cells in TGF-b inhibitor counter-screen | HepG2 CAGA-GFP viability, ATP luminescence, 18 h | Potency, µM (highest dose often 46.1 µM), for inactives: top-dose activity change, negative = cytotoxicity, actives largely listed as cytotoxic | 410,000 tested, 0.76% active
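HepG2 CAGA-GFP cells (1000/well, DMEM with 1% FBS) received compound, then TGF-beta at 500 pg/mL final, and were incubated 18 hours at 37 degrees C. Viability was read by CellTiter-Glo luminescence. Media-only wells were set as complete cell-killing and DMSO as no toxicity.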
DT40 TDP1 no CPT: qHTS for Inhibitors of human tyrosyl-DNA phosphodiesterase 1 (TDP1): qHTS in cells in absence of CPT; Potency, µM (titrated, usually from 46.2 µM), for inactives: at the highest dose activity change, negative = growth inhibition, actives largely listed as inhibitors; DT40 Tdp1-/- hTDP1 cells, no CPT, ATP luminescence, 48 h; 420,000 tested, 15% active; note: % is set by controls: 0 for no effect and ±100 for the full control effect; nearly all actives have a fitted effect of over 55% in size
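Seeded 400 DT40-hTDP1 cells/well (vehicle DMSO, no 20 nM CPT); pinned compounds; ≥48 hr at 37 °C; CellTiter-Glo luminescence as viability measure.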
TGFb SMAD3 inh: TGF-b pathway inhibition. HepG2 CAGA-GFP TGF-b/SMAD3 reporter, GFP fluorescence, 18 h; TGF-beta stimulated, 500 pg/mL final. Potency, µM (titrated, usually from 46.1 µM), without a hit: at the top dose activity, negative = inhibition, usual class: inhibitors. 410,000 tested, 1.2% active. AID 588855; note: % is set by controls: 0 for no effect and ±100 for the full control effect; nearly all actives have a fitted effect of over 65% in size
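First, reporter cells (HEPG2 CAGA-GFP) rested 2 h at 37 degrees C. Next, compounds were pinned in and TGF-beta added to 500 pg/mL final. After 18 h, GFP was imaged per cell and summed per well.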
HT1080NT lethal: kills 2HG-producing HT-1080-NT fibrosarcoma cells; 360,000 tested, 1.6% active; Potency, µM (series often up to 46.1 µM), without a hit: at the top dose activity, negative = less viability, hits mostly cytotoxic; HT-1080-NT fibrosarcoma viability, CellTiter-Glo ATP luminescence, 48 h;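 note: NT is the 2HG producing partner of a matched IDH1 knockdown line; 0% = DMSO-treated cells and -100% = media-only wells without cells; nearly all actives have a fitted effect of over 55% in size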
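Read-out is CellTiter-Glo luminescence after 10 minutes at room temperature, following 48 hours' compound treatment of HT-1080-NT cells (750 cells/well, RPMI, 5% FBS, 37 degrees C).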
DT40 TDP1 CPT: DT40-hTDP1 cell growth loss with CPT | chicken DT40 Tdp1-/-;hTDP1 cells + 20 nM CPT, ATP luminescence, 48 h | Potency, µM (doses to about 46.2 µM), for inactives: at the highest dose activity change, negative = growth inhibition, hits mostly inhibitors | 420,000 tested, 12% active; note: % is set by controls: 0 for no effect and ±100 for the full control effect; nearly all actives have a fitted effect of over 55% in size
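Chicken DT40 Tdp1-/- cells stably complemented with human TDP1 were seeded at 400 cells/well in medium containing 20 nM camptothecin, exposed to pin-transferred compounds, and grown at 37 °C for at least 48 hr. Viability was read as ATP luminescence.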
HT1080 IDH1KD tx: kills HT-1080 cells with IDH1 knockdown | HT-1080 IDH1 knockdown viability, ATP luminescence, 48 h | Potency, µM (titrated, usually from 46.1 µM), for the others: at the highest dose activity, negative = toxicity, actives largely listed as cytotoxic | 360,000 tested, 2% active;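 note: 0% = DMSO wells and -100% = cell-free medium wells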
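CellTiter-Glo luminescence after 48 h compound exposure at 37 degrees C of IDH1-knockdown HT-1080 cells in 5% FBS RPMI. %Activity scaled between DMSO wells and cell-free media wells, with curves fitted and assigned curve classes.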
* = called active by the depositor; ? = inconclusive; · = no result given; [ ] = dose if it differs, or a comment. Rows were chosen to be rich in hits. Some 17% of all compounds tested hit in one or more screens of this group. Calls come from the whole dose curve; as a rule, active = well fitted curve in the direction sought with a large enough effect; inconclusive = small, poorly fitted or top-dose-only effect, or another doubt; inactive = no such curve, though single readings can be large; an effect the other way counts as inactive or inconclusive. Potency is the fitted concentration of half-maximal effect.

SMILES | HepG2 tox | DT40 TDP1 no CPT | TGFb SMAD3 inh | HT1080NT lethal | DT40 TDP1 CPT | HT1080 IDH1KD tx
CCOc1ccc(C(=O)Nc2cccc(C(=O)OCc3cc(=O)n4cc(C)sc4n3)c2)cc1 | 0% | -4% | 0% | · | 4% | ·
CCOC(=O)C(=CNNc1cccc(Cl)c1)C(=O)OCC | 12% | 21µM* | ? | -22% | 12µM* | -26%
CS(=O)(=O)N1CCN(C(=O)c2cc(-c3cccnc3)nc3ccc(Br)cc23)CC1 | -8% | 9.2µM* | 1% | -4% | -4% | -13%
ON/C=N/C(=S)Nc1ncc(C(F)(F)F)cc1Cl | -17% | 12µM* | ? | 9% | 15µM* | 19%
CCN(CC)CCN(C(=O)c1ccc(S(=O)(=O)N(C)C2CCCCC2)cc1)c1nc2c(C)cccc2s1 | -34% | 21µM* | ? | 0% | 23µM* | -10%
CCN1CCN(CC(=O)Nc2cccc(C)c2C)C(=O)C1=O | 3% | -25% | -1% | 0% | 2.3µM* | 1%
CC[C@@H]1C=C(C(=O)O)[C@H](c2ccc(Br)cc2)N1S(=O)(=O)c1ccc(C)cc1 | 3% | -6% | ? | -5% | 13% | -11%
COc1ccc(-c2cc3nc4n(c(=O)c3s2)CCC4)cc1 | -38% | ? | 15% | 2%[9.24 µM] | 15µM* | 0%
c1ccc(N2CCN(c3ncnc4c3oc3ccccc34)CC2)cc1 | 3% | ? | 7% | 9% | ? | 7%
COc1cccc(-c2cccc3c2NC(=O)C3(C)Cc2cccc(F)c2)c1 (stereo not drawn) | -8% | 21µM* | ? | ? | ? | ?
Cn1cnc2c(=O)oc3ccc(S(=O)(=O)Nc4ccc(F)cc4)cc3c21 | -21% | -10% | -11% | · | -7% | ·
CCN(CC)CCNC(=O)c1cc(Br)c(N)cc1OC | -32% | -18% | -10% | -1% | -7% | -16%
CC1N=C(SCC(=O)c2ccc(F)cc2)N2C(C)N=C(SCC(=O)c3ccc(F)cc3)N12 (stereo not drawn) | -5% | 4.1µM* | 2% | -3% | 4.1µM* | 2%
CC(C)c1c(C(=O)N/N=C/c2ccc(C(F)(F)F)cc2)nnn1-c1nonc1N | -17% | 13µM* | ? | ? | 15µM* | 26µM*
CC(C)(C)c1nc2ccccc2c2nnc(SCC(=O)Nc3nc4ccccc4s3)n12 | -37% | ? | ? | ? | ? | ?
CCOc1ccc(NC(=O)CSc2oc(-c3ccc(C)cc3)nc2S(=O)(=O)c2ccc(C)cc2)cc1 | 2% | 5.8µM* | ? | · | 7.3µM* | ·
CC(=O)OC1C[C@]2(C)[C@@H](CC(O)C3[C@]4(C)CCC(O)C(C)[C@@H]4CC[C@]32C)/C1=C(/CCC=C(C)C)C(=O)O (stereo partly drawn) | · | 3% | · | · | 10% | ·
Cc1ccc(Oc2nc3c(c(=O)n(Cc4ccccc4Cl)c(=O)n3C)n2C)cc1C | -21% | ? | -10% | · | ? | ·
CCCCCSc1nc2c(cnn2-c2ccccc2)c(=O)[nH]1 | 12% | ? | 2% | ? | ? | ?
COc1ccc(CCNC(=O)CCCCn2c(=O)c3ccccc3n(Cc3ccc(Cl)cc3)c2=O)cc1OC | -1% | ? | -15% | · | 23µM* | ·
Ic1ccc(Nc2nc(NCCN3CCOCC3)nc(N3CCOCC3)n2)cc1 | -52% | 2.8µM* | 6% | · | 5µM* | ·
CCc1nc2ccc(C(=O)NCCCN3CCCC3=O)cn2c1N(CC)CCN(C)C | 1% | -3% | 8% | 18% | 9% | 6%
